# Screening results deposited in PubChem BioAssay by National Center for Advancing Translational Sciences (NCATS).
# SMN2 splice up = qHTS Assay for Enhancers of SMN2 Splice Variant Expression. actives 2.8% (n = 210,000). AID 1458, 2008. Potency, µM (series often up to 46.1 µM), for the others: at the highest dose activity change, positive = activation, most hits filed as activators. HEK293 SMN2-luciferase splicing reporter, luminescence, 30-36 h; note: % of control where 0% means no effect; nearly all actives have a fitted effect of over 55% in size
#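 qHTS luciferase splicing reporter: luminescence rises when SMN2 exon 7 is included in transfected HEK293 cells. Compound exposure lasted 30-36 h at 37C, with 4.5 mM final sodium butyrate as control, followed by a ONE-Glo read.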
# FLuc modulator = qHTS profiling assay for firefly luciferase inhibitor/activator using purifed enzyme and Km concentrations of substrates (counterscreen for miR-21 project). Luciferin 4-monooxygenase (Photinus pyralis), P08659. purified FLuc, Km substrates, luminescence inhibition. Potency, µM (titrated, usually from 57.5 µM), for the others: at the top dose activity change, negative = inhibition, most hits filed as inhibitors. actives 6.9% (n = 360,000). AID 588342, 2011;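 note: plate controls were vehicle for no effect and reference inhibitor for full effect; nearly all actives have a fitted effect of over 55% in size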
# Target sequence (P08659 whole entry, looked up): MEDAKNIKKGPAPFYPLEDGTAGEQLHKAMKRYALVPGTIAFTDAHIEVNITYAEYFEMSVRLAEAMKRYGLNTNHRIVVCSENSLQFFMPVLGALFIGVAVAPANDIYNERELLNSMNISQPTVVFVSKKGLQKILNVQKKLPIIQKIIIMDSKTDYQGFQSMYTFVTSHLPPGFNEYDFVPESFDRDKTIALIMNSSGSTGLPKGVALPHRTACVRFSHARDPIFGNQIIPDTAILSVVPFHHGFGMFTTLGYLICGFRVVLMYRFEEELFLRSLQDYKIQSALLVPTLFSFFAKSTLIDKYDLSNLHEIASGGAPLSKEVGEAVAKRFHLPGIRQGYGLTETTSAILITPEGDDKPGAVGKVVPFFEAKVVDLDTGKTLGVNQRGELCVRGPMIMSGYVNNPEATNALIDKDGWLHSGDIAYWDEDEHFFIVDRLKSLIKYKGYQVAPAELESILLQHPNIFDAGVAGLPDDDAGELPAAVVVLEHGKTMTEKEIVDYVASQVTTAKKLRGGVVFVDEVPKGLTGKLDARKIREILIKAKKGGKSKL
#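 Purified P. pyralis luciferase (10nM final) with 10uM D-luciferin and 10uM ATP (Km levels) in 50mM Tris acetate pH 7.5, 10mM Mg acetate, 0.01% Tween-20, 0.05% BSA; qHTS 6-point titration, ~60 µM downward; luminescence read.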
# NPC1 promoter act = qHTS Assay for NPC1 Promoter Activators. Huh7 NPC1 promoter luciferase reporter, 24 h. Potency, µM (series often up to 9.22 µM), without a hit: top-dose activation, hits mostly activators. actives 2.4% (n = 320,000). AID 485313, 2010; note: % of control where 0% means no effect; nearly all actives have a fitted effect of over 60% in size
#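 Luciferase expression driven by the NPC1 promoter was measured in stably transfected Huh7 cells after a 24 h compound incubation, using a luciferase reagent and a luminescence read.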
# ELG1 genotoxic = qHTS screen for small molecules that induce genotoxicity in human embryonic kidney (HEK293T) cells expressing luciferase-tagged ELG1 | AID 504466, 2011 | actives 1.3% (n = 330,000) | HEK293T ELG1-luciferase reporter, luminescence, 16 h | Potency, µM (titrated, usually from 46 µM), for inactives: at the top dose activity change, positive = activation, actives largely listed as activators; note: % of control where 0% means no effect; nearly all actives have a fitted effect of over 60% in size
#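 16 hr compound incubation (37 °C, 5% CO2) of HEK293T cells carrying luciferase-tagged ELG1; luciferase then measured by ONE-Glo luminescence after 30 min at RT.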
# Rab9 prom act = qHTS Assay for Rab9 Promoter Activators | Huh7 Rab9 promoter-luciferase reporter, luminescence, 24 h | Potency, µM (series often up to 9.22 µM), for the others: at the highest dose activation, negative = inhibition, hits mostly activators | actives 2.8% (n = 320,000); note: % of control where 0% means no effect; nearly all actives have a fitted effect of over 60% in size
#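 Huh7 reporter line, Rab9 promoter upstream of luciferase. Compound exposure 24 h at 37 °C in reduced-serum medium with 10% FBS. Read-out: luminescence.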
# p53 reactivator = qHTS assay for re-activators of p53 using a Luc reporter | Potency, µM (doses to about 92.2 µM), for inactives: top-dose activity change, positive = activation, usual class: activators | H1299 p53-A138V BP100-luciferase reporter, luminescence, 24 h | actives 0.063% (n = 320,000); note: % of control where 0% means no effect; nearly all actives have a fitted effect of over 45% in size
#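 p53-null H1299 cells stably carrying temperature-sensitive p53-A138V and a BP100-luciferase reporter were pinned with compounds (4-point, 1:5 series) and held 24 hrs at 37 deg C. Luminescence was read 10 min after detection reagent.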
# Numbers without * were called inactive; ? = inconclusive; / = no result shown; ! = not confirmed by another sample; [ ] = remark or other dose. An excerpt weighted towards active compounds, which were near 7.4% of everything screened. Calls come from the whole dose curve; as a rule, active = well fitted curve in the direction sought with a large enough effect; inconclusive = small, poorly fitted or top-dose-only effect, or another doubt; inactive = no such curve, though single readings can be large; an effect the other way counts as inactive or inconclusive. Potency is the fitted concentration of half-maximal effect.
SMILES,SMN2 splice up,FLuc modulator,NPC1 promoter act,ELG1 genotoxic,Rab9 prom act,p53 reactivator
CCN=c1scc(-c2cccs2)n1/N=C/c1cc(OC)ccc1O,?,2.4µM*,2µM*,?,?,?
Clc1ccc2c(c1)-n1cc(-c3ccccc3)nc1CO2,?,21µM*,/,/,/,/
CCOC(=O)c1ccc(NC(=O)CN2C(=O)CSCC2=O)cc1,-5%,15µM*,1%,6%,6%,23%
COC(=O)c1cc2c(=O)c3ccccc3oc2nc1C,/,11µM*,2.2µM*,?,?,18%
COc1ccc(NC(=O)c2ccc(C)cc2Cl)c([N+](=O)[O-])c1,12%,6µM*,?,?,?,7%
N#C/C(C(=O)c1ccccc1)=C1/CCCN1,/,-1%,0%,5%,7%,12%
CCOc1ccc(OCCNCc2ccc(OC(C)C(=O)N(C)C)c(OCC)c2)cc1 (stereo not given),/,1%,-6%,-1%,-5%,-6%
Fc1ccccc1CSc1nnc(-c2cccnc2)o1,?,17µM*,4µM*,?,3.2µM*,22%
c1cn2c(Nc3ccc4c(c3)OCCO4)c(-c3ccc(N4CCOCC4)cc3)nc2cn1,/,2.7µM*,26%,?,21%,7%
CCCCCC(=O)Nc1ccc2oc(-c3cncc(Br)c3)nc2c1,11µM*,7%,0.71µM*,?,1.6µM*,9%
Cc1nc(C)c(-c2ccc(SCc3ccccc3C)nn2)s1,/,13µM*,19%,10%,25%,9%
CCN(CC)CCCNC(=O)c1ccc(-c2nc(CN3CCc4ccccc43)c(C)o2)cc1,/,0%,/,/,/,/
CCOc1ccc(N2CC(NC(=O)c3cc4ccccc4o3)CC2=O)cc1 (stereo not given),/,-2%,/,/,/,/
COc1ccc(OC)c(CNC(=O)c2ccc(NC(=O)c3nsc4ccccc34)cc2)c1,/,6.7µM*,/,/,/,/
N/C(=N\O)c1ccc(NC(=O)c2ccc(Br)o2)cc1,18%,17µM*,?,23µM*,?,?
O=C(Nc1ccccc1)O/N=C/c1ccc(F)cc1,/,2.4µM*,0.63µM*,?,0.79µM*,10%
CCOC(=O)CNC(=O)CSc1ncnc2c1cnn2-c1ccc(Cl)cc1,16%,-2%,1%,12%,-2%,5%
COc1ccc2nc(NC(=S)N(C)C)sc2c1,-18%,1.9µM*,0.71µM*,0.82µM*,0.63µM*,?
COc1ccc(O)c(/C=N/n2c(-c3ccco3)csc2=Nc2cccnc2)c1,-13%[1.84 µM],-2%,-2%,2%,2%,-1%
CCOc1ccc(C(=O)/C=C/c2ccccc2C(F)(F)F)cc1,-11%,5.4µM*,14%,1%,10%,12%
O=C(CSc1ccc(-c2ccco2)nn1)c1ccccc1,18%,27µM*,16%,13%,?,?
Cc1ccc(N)cc1[N+](=O)[O-],-12%,/,/,/,/,/
Cc1[nH]nc(N=CC2=C(O)CC(c3ccco3)CC2=O)c1-c1ccc(Cl)cc1 (stereo not given),-35%,3%,-1%,-8%,0%,-2%
CCN(C(=O)c1cc2c(=O)n3ccccc3nc2n1C)C1CCCCC1,/,-15%,27%,16%,19%,20%
N#Cc1cc2c(cc1NC(=O)CCn1cnnn1)OCO2,/,1%,0%,2%[9.26 µM],10%,-2%
SMILES,SMN2 splice up,FLuc modulator,NPC1 promoter act,ELG1 genotoxic,Rab9 prom act,p53 reactivator
O=C(CSc1nnc(-c2ccccc2)o1)N1CCCCC1,/,15µM*,2.8µM*,?,2.5µM*,?
CC(=O)Nc1ccc(NC(=O)c2cc(-c3ccccc3)nc3ccccc23)cc1,/,?,12%,-10%,7%,-42%
Cc1ccc(NC(=O)CCc2c(C)nn(-c3ccc(N4CCCCC4)nn3)c2C)cc1,/,11µM*,1.6µM*,10%[9.26 µM],?,-1%
O=C(CSc1ncnc2nc[nH]c12)c1ccccc1,11µM*!,21µM*,2.8µM*,1%,4µM*,?
CSc1ccc(CN(C)CC(=O)NC(=O)NCCC2=CCCCC2)cc1,/,1%,0%,0%,-4%,-3%
Cc1ccc(C(=O)/C=C/Nc2ccc(S(=O)(=O)Nc3cc(C)nc(C)n3)cc2)cc1,/,?,-1%,11%,-2%,3%
Cc1cnc(C(=O)N2CCCC(N3CCN(c4cccc(C(F)(F)F)c4)CC3)C2)cn1 (stereo not given),/,2%,1%,-2%,1%,-12%
Clc1ccccc1/C=N/Nc1cc(N2CCOCC2)ncn1,/,?,?,14%,?,15%
Cn1c(SCc2ccc3c(c2)OCO3)nnc1-c1ccccc1,?,-3%,2%,7%,-12%,15%
CCOC(=O)c1cnn(-c2ncnc3sc(CC)cc23)c1N,13%,13µM*,-3%,4%,3%,8%
Cc1cc(C(=O)COC(=O)c2ccc3c(c2)OCO3)c(C)n1Cc1cccs1,19%,2.7µM*,3.5µM*,23µM*,4µM*,?
O=C(Nc1cccc(F)c1)C1CCN(c2nc3ccccc3nc2C(F)(F)F)CC1,/,-1%,/,/,/,/
C[C@H](NCCc1ccc(O)cc1)[C@@H](O)c1ccc(O)cc1,0%[20.6 µM],/,/,/,/,/
O=C(NCCCN1CCOCC1)c1cc(-c2ccc(Br)cc2)nc2ccccc12,/,?,1%,-8%,-2%,-4%
Cc1ccc(Cn2c(=O)c3ccccc3n3c(-c4cccc(O)c4)nnc23)cc1,/,0%,/,/,/,/
CCCCOC(=O)c1ccc(Nc2nc3ccc(C(=O)c4ccccc4)cc3n3cnnc23)cc1,/,0%,/,/,/,/
O=C(Nc1ccc(Br)cc1)c1ccc2ncsc2c1,/,5.4µM*,0.4µM*,1.6µM*,0.35µM*,?
C=CCNc1ncnc2c1cnn2-c1ccc(OC)cc1,?,3.4µM*,0.63µM*,?,0.4µM*,?
COc1ccc(C(=O)NCCn2cc(SCc3c(F)cccc3Cl)c3ccccc32)cc1,-17%,-14%,/,/,/,/
Fc1ccc(-n2nnc(-c3cnc4ccccc4c3)n2)cc1,/,0.13µM*,?,0.23µM*,0.1µM*,-11%
CC(C)(C)c1cc(-c2nc(N)nc(N)n2)cc(C(C)(C)C)c1,-2%,-16%,0%,0%,-1%,-10%
Cc1cc(-c2ccccc2)nc(N/N=C/c2ccccc2F)n1,/,11µM*,?,3%,?,/
